Measurements: PubChem BioAssay (Tox21)
Records with an inconclusive call do not appear. Calls of active or inactive are those of the source. Unless noted, the call rests on the fitted dose curve; in most records, active means well fitted curve in the direction sought with a large enough effect in the repeat runs; inconclusive means weak or mixed curves; inactive means no such curve, though single readings can be large; an effect the other way counts as inactive or inconclusive.

Columns and labels:
[1] = A CellTox Green Cytotoxicity Assay to monitor cytotoxicity in HepG2 cells - 8 hour (AID 1224890); further: nearly all actives have a fitted effect of over 45% in size; further: potency means the concentration at half of the fitted maximal effect
In short: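 Cells and non-lytic dye reagent are dispensed together (600 HepG2 cells/well) and incubated 5 h before DMSO compound transfer. Kinetic fluorescence is then recorded in the same wells during 40 h at 37 C.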

[2] = qHTS assay to identify small molecule antagonists of the estrogen receptor alpha (ER-alpha) signaling pathway using the BG1 cell line in the presence of 0.1 nM 17-beta-estradiol - cell viability counter screen (AID 1259241); further: nearly all actives have a fitted effect of over 40% in size
In short: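 Estradiol-stimulated (0.1 nM) VM7Luc4E2 cells exposed to compounds 22 hr; viability measured by fluorescence of cleaved CellTiter-Fluor substrate after 30 min.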

[3] = qHTS assay to identify small molecule antagonists of the androgen receptor (AR) signaling pathway using the MDA cell line in the presence of 0.5 nM R1881 - cell viability counter screen (AID 1259242); further: nearly all actives have a fitted effect of over 45% in size
In short: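 Steps: plate MDA-kb2 cells, rest 5 hr at 37C without CO2; pin in compounds in DMSO; add R1881 to 0.5 nM final; incubate 16 hr; add CellTiter-Fluor, 30 min; read fluorescence.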

[4] = qHTS assay to identify small molecule HDAC inhibitors (AID 1259364); further: potency means the concentration at half of the fitted maximal effect;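 further: wild-type HCT-116 cells with endogenous class I/II HDAC activity; nearly all actives have a fitted effect of over 45% in size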; on activity change, negative = inhibition: top concentration of the series differs between compounds
In short: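 Cells (HCT-116, wild type) are seeded at 1,500 per well, incubated overnight, treated with compound in DMSO for 2 hr, then developed with HDAC-Glo I/II reagent for 30 min at room temperature.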

[5] = qHTS assay to identify small molecule HDAC inhibitors - cell viability counter screen (AID 1259365); further: series mostly up to about 92 µM; nearly all actives have a fitted effect of over 50% in size
In short: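 After overnight seeding at 1,500 cells per well, wild-type HCT-116 cultures took up compounds in DMSO for 2hr at 37 C. Viable cell content came from luminescence with CellTiter-Glo.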

[6] = qHTS assay to identify small molecule agonists of the sonic hedgehog signaling (Shh) pathway - cell viability counter screen (AID 1259366); further: nearly all actives have a fitted effect of over 50% in size
In short: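 Same-well cytotoxicity read. Gli1-Luc reporter 3T3 cells; compounds 24hr, 37C/5% CO2; CellTiter-Fluor fluorescence.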

[7] = qHTS assay to identify small molecule antagonists of the sonic hedgehog signaling (Shh) pathway - cell viability counter screen (AID 1259367); further: nearly all actives have a fitted effect of over 55% in size
In short: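 Viability was read by CellTiter-Fluor fluorescence in the same wells, reagent added 23 hr into compound treatment and incubated 1 hr at 37C. The 3T3 Gli1-Luc reporter cells (2,000/well) received conditioned medium after compound and ran 24 hr.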

[8] = qHTS assay to identify small molecule agonists of the sonic hedgehog signaling (Shh) pathway (AID 1259368; calls by dose curve;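 further: NIH/3T3-derived 3T3Gli1-Luc cells carrying a stable Gli1-driven firefly luciferase reporter; series mostly up to about 92 µM; nearly all actives have a fitted effect of over 15% in size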)
In short: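 Cells of a mouse NIH/3T3 clone stably expressing luciferase under the Gli1 transcriptional response element are exposed to test chemicals for 24 hr at 37 C. Pathway activation is detected as a rise in luminescence.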

[9] = qHTS assay to identify small molecule antagonists of the sonic hedgehog signaling (Shh) pathway (AID 1259369; calls by dose curve; further: nearly all actives have a fitted effect of over 45% in size)
In short: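 Cells are plated and held 4hr at 37 C, compounds (DMSO) are pinned in, conditioned medium is added to stimulate the pathway, and after 24hr luciferase reagent is added for 30min before luminescence is read.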

[10] = qHTS assay to identify small molecule agonists of the androgen receptor (AR) signaling pathway in the presence of an antagonist - cell viability counter screen (AID 1259379);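 further: MDA-kb2 human breast cancer cells carrying an MMTV luciferase reporter; series mostly up to about 92 µM; nearly all actives have a fitted effect of over 25% in size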
In short: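 Cytotoxicity is assessed by CellTiter-Fluor in MDA-kb2 cells carrying an MMTV-driven luciferase reporter. Cells receive 3.0uM nilutamide plus compounds at 15 concentrations and incubate 16 hr at 37C without CO2 before fluorescence reading.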

[11] = qHTS assay to identify small molecule agonists of the estrogen receptor beta (ER-beta) signaling pathway - cell viability counter screen (AID 1259380); further: nearly all actives have a fitted effect of over 30% in size
In short: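 Cytotoxicity is measured in parallel with the reporter screen: after 16 hr compound exposure at 37C and a 2 hr LiveBLAzer step, CellTiter-Glo is added to the same ER-beta-UAS-bla HEK293T wells and luminescence read after 30 min.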

[12] = qHTS assay to identify small molecule antagonists of the estrogen receptor beta (ER-beta) signaling pathway - cell viability counter screen (AID 1259382);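 further: HEK293T cells carrying ER-beta-UAS-bla reporter stimulated with estradiol; series mostly up to about 92 µM; nearly all actives have a fitted effect of over 55% in size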
In short: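 Cytotoxicity counter screen multiplexed with the beta-lactamase antagonist assay: GripTite HEK293T ER-beta-bla cells were treated 16 hr with test chemicals in the presence of 1nM 17-beta-estradiol, and viability was measured by CellTiter-Glo.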

[13] = target: Estrogen receptor (Homo sapiens) (UniProt P03372); experiment: qHTS assay to identify small molecule agonists of the estrogen receptor alpha (ER-alpha) signaling pathway in the presence of an antagonist (AID 1259383; calls by dose curve; further: top concentration of the series differs between compounds; nearly all actives have a fitted effect of over 15% in size)
In short: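 Agonist-mode confirmation in the presence of the ER antagonist ICI-182,780 at 10.0nM final. Breast-derived VM7Luc4E2 reporter cells were exposed to compounds for 22hr, and ERE-driven luciferase was quantified by luminescence.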

[14] = target: Estrogen receptor beta (Homo sapiens) (UniProt Q92731); experiment: qHTS assay to identify small molecule agonists of the estrogen receptor beta (ER-beta) signaling pathway (AID 1259377; active means well fitted activation curve with a large enough effect in the signal ratio in the repeat runs, not every such curve was filed as active; the % refers to the signal ratio)
In short: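 Read-out: beta-lactamase FRET fluorescence. Cell line: ER-beta-UAS-bla HEK293T in 2% charcoal-stripped FBS. Exposure: 16 hr at 37C. Substrate step: 2 h at room temperature.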

[15] = target: Estrogen receptor beta (Homo sapiens) (UniProt Q92731); experiment: qHTS assay to identify small molecule antagonists of the estrogen receptor beta (ER-beta) signaling pathway (AID 1259378; active means well fitted inhibition curve with a large enough effect in the signal ratio in the repeat runs, not every such curve was filed as active; the % refers to the signal ratio)
In short: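 Antagonist mode: compounds added to beta-lactamase reporter HEK293T ER-beta-UAS cells stimulated with E2 (1nM final), 16 hr at 37C. LiveBLAzer B/G FRET substrate, 2 hours room temperature, fluorescence read-out.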

[16] = qHTS assay to identify small molecule agonists or antagonists of the thyroid stimulating hormone receptor (TSHR) signaling pathway - wild type cell line counter screen (AID 1259384; calls by dose curve)
In short: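 Counter screen in untransfected Hek293: compounds (15-point titration, triplicate) plus phosphodiesterase inhibitor Ro20-1724 added after 18 h plating; 30 min RT. Intracellular cAMP via competitive d2/cryptate immunoassay, 1 h incubation.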

[17] = qHTS assay to identify small molecule phospholipidosis (PLD) inducers (AID 1259344; active means well fitted curve in the direction sought with a large enough effect; an effect the other way counts as inactive or inconclusive)
In short: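 Phospholipid accumulation was scored by imaging: fixed, Hoechst-counterstained HepG2 cells stained with LipidTOX Red after 24 h compound exposure at 37 C. Read-outs were pit count and pit intensity per well or per cell, with amiodarone and DMSO controls.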

[18] = target: Estrogen receptor (Homo sapiens) (UniProt P03372); experiment: qHTS assay to identify small molecule antagonists of the estrogen receptor alpha (ER-alpha) signaling pathway using the BG1 cell line in the presence of 0.1 nM 17-beta-estradiol (AID 1259244); further: nearly all actives have a fitted effect of over 50% in size
In short: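 Antagonist mode: compounds in DMSO are pinned onto VM7Luc4E2 reporter cells, 0.1 nM final 17beta-estradiol is added, and after 22 h at 37C luciferase luminescence is measured with ONE-Glo.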
On the % scale 0 is the no-effect control and ±100 the full control effect.

Sequence of Estrogen receptor (Homo sapiens) (P03372 whole entry, looked up): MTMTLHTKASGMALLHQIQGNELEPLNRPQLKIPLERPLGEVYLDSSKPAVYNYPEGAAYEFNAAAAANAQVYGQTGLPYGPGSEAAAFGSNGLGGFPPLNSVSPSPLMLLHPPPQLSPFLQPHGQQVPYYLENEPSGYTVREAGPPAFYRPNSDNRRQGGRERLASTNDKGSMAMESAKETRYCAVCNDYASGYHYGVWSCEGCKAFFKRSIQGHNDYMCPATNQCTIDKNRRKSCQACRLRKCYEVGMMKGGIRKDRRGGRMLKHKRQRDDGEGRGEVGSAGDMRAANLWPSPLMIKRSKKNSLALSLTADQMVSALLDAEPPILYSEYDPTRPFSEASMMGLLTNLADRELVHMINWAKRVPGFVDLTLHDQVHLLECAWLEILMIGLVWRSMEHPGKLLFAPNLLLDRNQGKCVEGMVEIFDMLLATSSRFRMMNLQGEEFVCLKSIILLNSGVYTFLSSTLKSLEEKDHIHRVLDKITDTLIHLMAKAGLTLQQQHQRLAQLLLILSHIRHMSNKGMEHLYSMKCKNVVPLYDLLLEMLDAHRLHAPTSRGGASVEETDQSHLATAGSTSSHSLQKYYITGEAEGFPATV
Sequence of Estrogen receptor beta (Homo sapiens) (Q92731 whole entry, looked up): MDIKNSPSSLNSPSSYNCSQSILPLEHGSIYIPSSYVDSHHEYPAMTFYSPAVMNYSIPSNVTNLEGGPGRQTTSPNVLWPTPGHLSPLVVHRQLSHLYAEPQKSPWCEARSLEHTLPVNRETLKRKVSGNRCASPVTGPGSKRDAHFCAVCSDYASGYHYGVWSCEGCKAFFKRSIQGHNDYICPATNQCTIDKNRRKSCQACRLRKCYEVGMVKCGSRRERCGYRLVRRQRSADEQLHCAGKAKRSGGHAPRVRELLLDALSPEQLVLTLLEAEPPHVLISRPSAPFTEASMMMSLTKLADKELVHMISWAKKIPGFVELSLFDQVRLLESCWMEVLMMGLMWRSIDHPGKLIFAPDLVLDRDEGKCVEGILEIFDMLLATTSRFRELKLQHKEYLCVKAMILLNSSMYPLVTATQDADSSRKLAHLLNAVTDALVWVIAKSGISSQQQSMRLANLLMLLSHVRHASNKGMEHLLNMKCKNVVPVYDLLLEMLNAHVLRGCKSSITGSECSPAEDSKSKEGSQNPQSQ

CC(C)(C)S
inactive: Potency [1] | Potency [2] | Potency [3] | Potency [4] | Potency [5] | Potency [6] | Potency [7] | Potency [8] | Potency [9] | Potency [10] | Potency [11] | Potency [12] | Potency [13]

Nc1ccn([C@H]2CS[C@@H](CO)O2)c(=O)n1
inactive: Potency [1] | Potency [2] | Potency [3] | Potency [4] | Potency [5] | Potency [6] | Potency [7] | Potency [8] | Potency [9] | Potency [14] | Potency [15] | Potency [10] | Potency [11] | Potency [12] | Potency [16]

CCCCCC
inactive: Potency [1] | Potency [2] | Potency [3] | Potency [4] | Potency [5] | Potency [6] | Potency [7] | Potency [8] | Potency [9] | Potency [10] | Potency [11] | Potency [12] | Potency [16]

Cc1c[nH]c2ccccc12
inactive: Potency [1] | Potency [2] | Potency [3] | Potency [17] | Potency [5] | Potency [6] | Potency [7] | Potency [8] | Potency [10] | Potency [11] | Potency [12] | Potency [16]

CC(C)(O)CCc1ccccc1
inactive: Potency [1] | Potency [2] | Potency [3] | Potency [4] | Potency [5] | Potency [6] | Potency [7] | Potency [8] | Potency [9] | Potency [14] | Potency [15] | Potency [10] | Potency [11] | Potency [12] | Potency [13]

CC(C(=O)O)c1ccc(C(=O)c2cccs2)cc1 (stereo unspecified)
inactive: Potency [1] | Potency [2] | Potency [3] | Potency [5] | Potency [6] | Potency [7] | Potency [8] | Potency [9] | Potency [14] | Potency [10] | Potency [11] | Potency [12]
active: Potency [4] 29.8 µM

CC(=O)OCC(=O)[C@@]1(OC(C)=O)[C@@H](C)C[C@H]2[C@@H]3C[C@H](F)C4=CC(=O)C=C[C@]4(C)[C@@]3(F)[C@@H](O)C[C@@]21C
inactive: Potency [1] | Potency [2] | Potency [3] | Potency [17] | Potency [4] | Potency [5] | Potency [6] | Potency [7] | Potency [8] | Potency [14] | Potency [15] | Potency [10] | Potency [12] | Potency [16]

O=C(O)c1ccc(O)cc1O
inactive: Potency [1] | Potency [2] | Potency [3] | Potency [4] | Potency [5] | Potency [6] | Potency [7] | Potency [8] | Potency [9] | Potency [14] | Potency [15] | Potency [10] | Potency [11] | Potency [12] | Potency [16]

Cc1ccc(Cl)cc1N
inactive: Potency [1] | Potency [2] | Potency [3] | Potency [4] | Potency [5] | Potency [6] | Potency [7] | Potency [8] | Potency [9] | Potency [14] | Potency [15] | Potency [10] | Potency [11] | Potency [12]

Cc1ccc2nc(N)[nH]c(=O)c2c1Sc1ccncc1
inactive: Potency [1] | Potency [2] | Potency [3] | Potency [17] | Potency [4] | Potency [5] | Potency [6] | Potency [7] | Potency [8] | Potency [14] | Potency [10] | Potency [12]

CC1CCCO1 (stereo unspecified)
inactive: Potency [1] | Potency [2] | Potency [3] | Potency [4] | Potency [5] | Potency [6] | Potency [7] | Potency [8] | Potency [9] | Potency [14] | Potency [15] | Potency [10] | Potency [11] | Potency [12]

CCCCCCCCCCCCCOC(=O)CCSCCC(=O)OCCCCCCCCCCCCC
inactive: cytotoxicity increase [1] 4.96% [at 15.8 µM] | activity change, negative = cytotoxicity [2] 6.24% [at 19 µM] | viability change, negative = cytotoxic [3] 3.47% [at 19 µM] | activity change, negative = inhibition [4] 3.35% [at 19 µM] | activity change, negative = cytotoxicity [5] 6.04% [at 19 µM] | viability change, negative = cytotoxic [6] 2.43% [at 19 µM] | viability change, negative = cytotoxic [7] -3.37% [at 19 µM] | activity change [8] -0.0494% [at 18.9 µM, hits give high values] | activity change, negative = inhibition [9] 8.97% [at 19 µM] | activation [14] -0.464% [at 19 µM] | activity, negative = inhibition [15] -0.0397% [at 19 µM] | activity change, negative = cytotoxicity [10] -0.499% [at 19 µM] | activity change, negative = cytotoxicity [11] 4.18% [at 19 µM] | activity change, negative = cytotoxicity [12] 3.4% [at 19 µM] | cAMP activity change [16] -3.33% [at 18.9 µM, hits give high values]

Cc1cccc(C)c1NC(=O)c1cc(S(N)(=O)=O)c(Cl)cc1O
inactive: Potency [1] | Potency [2] | Potency [3] | Potency [17] | Potency [4] | Potency [5] | Potency [6] | Potency [7] | Potency [8] | Potency [9] | Potency [14] | Potency [15] | Potency [10] | Potency [11] | Potency [12] | Potency [16]

COc1ccc(C)cc1
inactive: Potency [1] | Potency [2] | Potency [3] | Potency [4] | Potency [5] | Potency [6] | Potency [7] | Potency [8] | Potency [9] | Potency [10] | Potency [11] | Potency [12]

CC[C@H]1OC(=O)[C@H](C)[C@@H](O[C@H]2C[C@@](C)(OC)[C@@H](O)[C@H](C)O2)[C@H](C)[C@@H](O[C@@H]2O[C@H](C)C[C@H](N(C)C)[C@H]2O)[C@](C)(O)C[C@@H](C)CN(C)[C@H](C)[C@@H](O)[C@]1(C)O
inactive: Potency [1] | Potency [2] | Potency [3] | Potency [18] | Potency [5] | Potency [7] | Potency [8] | Potency [14] | Potency [15] | Potency [10] | Potency [11] | Potency [12] | Potency [13]

O=C(O)CCC(=O)OC[C@@H](NC(=O)C(Cl)Cl)[C@H](O)c1ccc([N+](=O)[O-])cc1
inactive: Potency [2] | Potency [3] | Potency [17] | Potency [4] | Potency [5] | Potency [6] | Potency [7] | Potency [8] | Potency [9] | Potency [15] | Potency [10] | Potency [11] | Potency [12]
active: Potency [1] 21.3 µM

CC(=O)OCC1=C(C(=O)O)N2C(=O)[C@@H](NC(=O)CSc3ccncc3)[C@H]2SC1
inactive: Potency [1] | Potency [2] | Potency [3] | Potency [17] | Potency [4] | Potency [5] | Potency [6] | Potency [7] | Potency [8] | Potency [9] | Potency [14] | Potency [15] | Potency [10] | Potency [11] | Potency [12] | Potency [16]

C=C(C)c1ccccc1
inactive: Potency [1] | Potency [2] | Potency [3] | Potency [4] | Potency [5] | Potency [6] | Potency [7] | Potency [8] | Potency [9] | Potency [14] | Potency [15] | Potency [10] | Potency [11] | Potency [12] | Potency [16]
